# The supplement of paper PMC10338343
# ± gives the standard deviation.
# System: EfPiwi piRISC loaded with L1MC piRNA (26 nt)
# Assay: pre-steady-state target cleavage rate (min^-1); auxiliary factor: 500 nM Ephydatia muelleri Gtsf1; guide: L1MC piRNA 5'p-UAACUAAAUACUAUGCAAGCUGUAGG; MIWI and MILI are mouse PIWI proteins and EfPiwi is from a freshwater sponge; tags in brackets are library labels; higher = faster piRNA-guided slicing of the target
# In short: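 Using HEPES–potassium acetate buffer at 33 °C, 1 nM active affinity-purified piRISC with a single synthetic guide was mixed with 0.1 nM transcribed, DNA-blocked target RNA library for 0–8 or 0–960 min, with or without 500 nM GTSF1 partner protein. Uncleaved targets were sequenced and normalised to depth and to weakly complementary targets, and three trials were pooled with k3 capped at 0.0001 min^-1. A burst-and-steady-state fit gave the pre-steady-state cleavage rate.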
row,Sequence,pre-steady-state target cleavage rate
1,UCCUGGAUCAGGUUGCAUAGUUUUUAGUUA,0.00481 ± 0.0024
2,UCCUGGAACAGCUAGCAUAGUAAUUAGUUA,0.0062 ± 0.0028
3,UCCUCCAACAGCUUGCAUAGUAUAUAGUUA,0.00628 ± 0.0027
4,UCCUGGUAGUCCUUGCAUAGUAUUUAGUUA,0.00556 ± 0.0026
5,UCCUGGAUCAGCUUGGAUAGUAUUUAGUAA,0.00463 ± 0.0023
6,UCCUGGAUGAGCUUGCAUAGUAUGUUAGUUA,0.00879 ± 0.0036
7,UCCUGGAUCACCUUGCAUACUAUUUAGUUA,0.00341 ± 0.0028
8,UCCUCCUACAGCUUGCAUGGUAUUUAGUUA,0.0681 ± 0.02
9,UCCUCCUACAGCUUGCAUAGUAUUUAGUCA,0.00693 ± 0.003
10,UCCUGGAACAGCUUGCAUAGUAUUUAGUGUA,0.00557 ± 0.0021
11,UCCUCCUACAGCAUGCAUAGUAUUUAGUUA,0.0743 ± 0.019
12,UCCUGCUACCAGCUUGCAUAGUAUUUAGUUA,0.0199 ± 0.0059
13,UCCUCCUACAGCUUGCAAAGUAUUUAGUUA,0.0392 ± 0.012
14,UCCUCCUACAGCUUGGAUAGUAUAUAGUUA,0.00941 ± 0.0032
15,UCCUGCUACAGCAUGCAUAGUAUAUAGUUA,0.00599 ± 0.0029
16,UCCUGCUACACGAUGCAUAGUAUUUAGUAA,0.00352 ± 0.0024
17,UCCUGGAUGUCCCUGCAUAGUAUUUAGUUA,0.00326 ± 0.0026
18,UCCUGGUACAGCUUGCAUAAUAUUUAGUUA,0.00307 ± 0.0027
19,UCCUGCUACAGGUAGCAUAGUAUUUAGUUA,0.0207 ± 0.0042
20,UCCUGGUACAGCUUGCAUAGUAUUUAGUGUA,0.00435 ± 0.0027

row,Sequence,pre-steady-state target cleavage rate
1,UCCUGGUACAGCAUGCAUACUAUUUAGUUA,0.00483 ± 0.0019
2,UCCUGGUACGAGCUUGCAUAGUAUUUAGUUA,0.00873 ± 0.0027
3,UCCUGGAUGUCCGUUGCAUAGUAUUUAGUUA,0.00412 ± 0.0033
4,UCCUCCUACAGAUUGCAUAGUAUUUAGUUA,0.0555 ± 0.014
5,UCCUGCUACAGCUUGCAUAGGUAUUUAGUUA,0.00304 ± 0.0019
6,UCCUGGAUCUGCUUGCAUUGUAUUUAGUUA,0.00657 ± 0.003
7,UCCUGCUACUGCUUGGAUAGUAUUUAGUUA,0.0111 ± 0.0029
8,UCCUGGAAUAGCUUGCAUAGUAUUUAGUUA,0.0137 ± 0.0037
9,UCCUGCUUCAGCUUGCAUAGUAUUUAGUUA,0.103 ± 0.025
10,UCCUGGAUCAGCUUCGAUAGUAUUUAGUUA,0.00503 ± 0.0041
11,UCCUGGUAGAGCUUGCAUAGUAUUUAGUUA,0.0138 ± 0.0044
12,UCCUGCUACAGGUUGGAUAGUAUUUAGUUA,0.00793 ± 0.0027
13,UCCUGCUACAGCUUGCAAUGUAUUUAGUUA,0.00312 ± 0.0024
14,UCCUGGAUGUCCUUCGCAUAGUAUUUAGUUA,0.01 ± 0.0052
15,UCCUGGAACAGCUUGCAUAGUAUCUUAGUUA,0.0187 ± 0.0064
16,UCCUGCUACAGCUUGCAUUGUAUUUUGUUA,0.00346 ± 0.0021
17,UCCUGGAUGAGCUUGCAUAGUAUUUAGUAA,0.00367 ± 0.0022
18,UCCUGGAAGAGCUUGCAUUGUAUUUAGUUA,0.0104 ± 0.0029
19,UCCUGCUACAGAUUGCAUAGUAUUUAGUUA,0.0138 ± 0.0034
20,UCCUGGAACAGCCUGCAUAGUAUUUAGUUA,0.0144 ± 0.0045
